From ChEMBL document CHEMBL1961873, “Compounds: GSK PKIS; Assays: Nanosyn kinase panel” (2012) come the findings set out here.

The term inhibition denotes the drop in the measured response relative to a control, in per cent.

Test [1] has as its target Leukocyte tyrosine kinase receptor (Homo sapiens) (UniProt P29376). The conditions noted are these: at 1 µM.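 Note: each value is the mean inhibition of LTK.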
Test [2] addresses Tyrosine-protein kinase Lyn (Homo sapiens) (UniProt P07948). Particulars: at 0.1 µM.
For test [3] the target is unchanged. The conditions noted are these: at 1 µM.
Test [4] shares this target. Particulars: at 0.1 µM. The source holds these as a separate data set.
Test [5] shares this target. The conditions noted are these: at 1 µM. This is another data set of the same source.
Test [6] has as its target T1, Tyrosine-protein kinase Mer (Homo sapiens) (UniProt Q12866).
T1 sequence (whole entry): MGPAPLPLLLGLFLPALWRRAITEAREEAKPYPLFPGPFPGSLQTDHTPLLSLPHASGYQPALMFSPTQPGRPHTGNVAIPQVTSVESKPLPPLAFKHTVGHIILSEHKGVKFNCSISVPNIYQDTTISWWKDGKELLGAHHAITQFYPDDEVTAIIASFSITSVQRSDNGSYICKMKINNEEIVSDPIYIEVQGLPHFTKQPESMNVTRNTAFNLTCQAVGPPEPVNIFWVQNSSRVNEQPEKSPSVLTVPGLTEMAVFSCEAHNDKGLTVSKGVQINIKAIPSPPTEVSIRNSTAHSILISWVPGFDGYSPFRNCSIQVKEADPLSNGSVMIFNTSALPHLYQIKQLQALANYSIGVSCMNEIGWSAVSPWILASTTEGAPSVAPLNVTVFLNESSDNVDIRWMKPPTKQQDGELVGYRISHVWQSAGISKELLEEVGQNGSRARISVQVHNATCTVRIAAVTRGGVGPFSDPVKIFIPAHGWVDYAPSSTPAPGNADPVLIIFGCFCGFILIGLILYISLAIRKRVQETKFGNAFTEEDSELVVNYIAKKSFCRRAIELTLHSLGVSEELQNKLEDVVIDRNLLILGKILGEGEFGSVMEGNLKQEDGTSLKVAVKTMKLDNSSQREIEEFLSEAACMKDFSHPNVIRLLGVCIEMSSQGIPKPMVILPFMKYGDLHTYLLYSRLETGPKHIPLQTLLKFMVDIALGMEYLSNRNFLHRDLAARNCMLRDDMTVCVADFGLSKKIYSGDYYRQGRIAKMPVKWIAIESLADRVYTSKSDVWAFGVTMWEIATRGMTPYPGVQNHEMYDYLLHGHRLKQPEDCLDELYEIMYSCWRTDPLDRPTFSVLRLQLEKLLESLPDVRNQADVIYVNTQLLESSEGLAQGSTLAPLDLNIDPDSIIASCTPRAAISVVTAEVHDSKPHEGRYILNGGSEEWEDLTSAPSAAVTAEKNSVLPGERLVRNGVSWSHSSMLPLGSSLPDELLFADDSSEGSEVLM
Particulars: at 0.1 µM.

Test [7] deals with T1, Tyrosine-protein kinase Mer (Homo sapiens). Particulars: at 1 µM.
The target in test [8] is Hepatocyte growth factor receptor (Homo sapiens) (UniProt P08581). Particulars: at 0.1 µM.
For test [9] the target is unchanged. The conditions noted are these: at 1 µM.
In test [10] the target is T2, Muscle, skeletal receptor tyrosine-protein kinase (Homo sapiens) (UniProt O15146).
T2 sequence (whole entry): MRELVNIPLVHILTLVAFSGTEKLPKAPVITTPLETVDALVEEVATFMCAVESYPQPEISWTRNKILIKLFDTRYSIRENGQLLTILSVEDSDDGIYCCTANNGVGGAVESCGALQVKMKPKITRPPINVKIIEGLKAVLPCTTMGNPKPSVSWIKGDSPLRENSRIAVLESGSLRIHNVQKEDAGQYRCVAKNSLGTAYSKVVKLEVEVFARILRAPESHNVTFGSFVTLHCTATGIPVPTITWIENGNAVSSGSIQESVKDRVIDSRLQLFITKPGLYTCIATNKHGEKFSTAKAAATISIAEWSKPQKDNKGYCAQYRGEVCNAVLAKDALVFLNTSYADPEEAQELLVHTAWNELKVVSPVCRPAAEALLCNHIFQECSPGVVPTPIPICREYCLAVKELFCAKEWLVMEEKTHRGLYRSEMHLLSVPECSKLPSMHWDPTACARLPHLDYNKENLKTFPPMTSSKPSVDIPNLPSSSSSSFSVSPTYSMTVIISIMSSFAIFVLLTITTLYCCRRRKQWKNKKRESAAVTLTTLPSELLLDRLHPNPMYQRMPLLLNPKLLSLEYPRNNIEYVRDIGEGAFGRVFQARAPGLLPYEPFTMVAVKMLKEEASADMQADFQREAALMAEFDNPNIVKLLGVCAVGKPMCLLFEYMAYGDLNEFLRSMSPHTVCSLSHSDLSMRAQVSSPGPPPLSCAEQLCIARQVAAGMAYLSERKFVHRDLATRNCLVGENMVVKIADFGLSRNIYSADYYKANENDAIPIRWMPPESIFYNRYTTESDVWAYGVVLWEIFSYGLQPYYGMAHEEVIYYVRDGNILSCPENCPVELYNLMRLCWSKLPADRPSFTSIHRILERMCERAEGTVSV
Particulars: at 0.1 µM.

The target in test [11] is T2, Muscle, skeletal receptor tyrosine-protein kinase (Homo sapiens). The conditions noted are these: at 1 µM.
Test [12] addresses Platelet-derived growth factor receptor alpha (Homo sapiens) (UniProt P16234). Particulars: at 0.1 µM.
Test [13] has the same target. The conditions noted are these: at 1 µM.
The subject of test [14] is Platelet-derived growth factor receptor alpha (Homo sapiens), P16234 [D842V]. Particulars: at 0.1 µM.
Test [15] shares this test system. Particulars: at 1 µM.
The subject of test [16] is Platelet-derived growth factor receptor alpha (Homo sapiens), P16234 [T674I]. Particulars: at 0.1 µM.
Test [17] shares this test system. The conditions noted are these: at 1 µM.
Test [18] deals with Platelet-derived growth factor receptor alpha (Homo sapiens), P16234 [V561D]. The conditions noted are these: at 0.1 µM.
For test [19] the test system is unchanged. Particulars: at 1 µM.
Test [20] has as its target Platelet-derived growth factor receptor beta (Homo sapiens) (UniProt P09619). Particulars: at 0.1 µM.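 Note: reported value is the mean percent inhibition of the kinase.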

Chain of Hepatocyte growth factor receptor (Homo sapiens) (P08581 whole entry): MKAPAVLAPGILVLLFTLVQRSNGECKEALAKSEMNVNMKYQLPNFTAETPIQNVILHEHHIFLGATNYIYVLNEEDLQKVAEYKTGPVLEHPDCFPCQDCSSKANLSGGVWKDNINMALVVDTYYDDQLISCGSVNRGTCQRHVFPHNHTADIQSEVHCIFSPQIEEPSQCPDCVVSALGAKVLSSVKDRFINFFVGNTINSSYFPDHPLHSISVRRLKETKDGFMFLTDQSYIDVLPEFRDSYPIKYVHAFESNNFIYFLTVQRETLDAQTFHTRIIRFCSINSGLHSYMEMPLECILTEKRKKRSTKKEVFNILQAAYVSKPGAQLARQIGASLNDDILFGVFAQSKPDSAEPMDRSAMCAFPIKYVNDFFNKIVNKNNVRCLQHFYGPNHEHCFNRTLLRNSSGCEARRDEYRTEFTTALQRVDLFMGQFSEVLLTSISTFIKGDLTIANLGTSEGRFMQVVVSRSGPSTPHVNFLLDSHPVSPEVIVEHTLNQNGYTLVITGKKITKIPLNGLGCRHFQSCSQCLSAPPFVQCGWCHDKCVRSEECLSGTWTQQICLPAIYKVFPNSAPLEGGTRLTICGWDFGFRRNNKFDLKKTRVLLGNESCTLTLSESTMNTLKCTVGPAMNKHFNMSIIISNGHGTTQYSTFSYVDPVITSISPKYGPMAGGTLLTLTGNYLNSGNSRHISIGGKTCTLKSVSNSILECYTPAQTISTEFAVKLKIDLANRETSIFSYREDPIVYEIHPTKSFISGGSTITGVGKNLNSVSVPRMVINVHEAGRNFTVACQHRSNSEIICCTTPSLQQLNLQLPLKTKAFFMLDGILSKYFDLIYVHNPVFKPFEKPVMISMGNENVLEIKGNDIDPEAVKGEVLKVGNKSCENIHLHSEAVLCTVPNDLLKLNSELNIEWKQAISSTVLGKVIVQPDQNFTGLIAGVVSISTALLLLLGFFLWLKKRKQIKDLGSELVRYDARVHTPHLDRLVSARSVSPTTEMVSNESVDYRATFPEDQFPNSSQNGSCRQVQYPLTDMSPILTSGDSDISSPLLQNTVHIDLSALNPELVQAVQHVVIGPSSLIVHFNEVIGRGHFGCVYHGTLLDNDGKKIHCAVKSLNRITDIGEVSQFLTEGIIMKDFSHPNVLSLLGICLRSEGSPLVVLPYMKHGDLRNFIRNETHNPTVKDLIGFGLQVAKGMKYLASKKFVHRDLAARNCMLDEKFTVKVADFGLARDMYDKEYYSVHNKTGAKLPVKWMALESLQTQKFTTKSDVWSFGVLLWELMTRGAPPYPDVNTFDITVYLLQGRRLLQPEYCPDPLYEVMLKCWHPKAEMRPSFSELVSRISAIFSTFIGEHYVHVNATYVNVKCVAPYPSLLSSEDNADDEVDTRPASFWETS
Chain of Leukocyte tyrosine kinase receptor (Homo sapiens) (P29376 whole entry): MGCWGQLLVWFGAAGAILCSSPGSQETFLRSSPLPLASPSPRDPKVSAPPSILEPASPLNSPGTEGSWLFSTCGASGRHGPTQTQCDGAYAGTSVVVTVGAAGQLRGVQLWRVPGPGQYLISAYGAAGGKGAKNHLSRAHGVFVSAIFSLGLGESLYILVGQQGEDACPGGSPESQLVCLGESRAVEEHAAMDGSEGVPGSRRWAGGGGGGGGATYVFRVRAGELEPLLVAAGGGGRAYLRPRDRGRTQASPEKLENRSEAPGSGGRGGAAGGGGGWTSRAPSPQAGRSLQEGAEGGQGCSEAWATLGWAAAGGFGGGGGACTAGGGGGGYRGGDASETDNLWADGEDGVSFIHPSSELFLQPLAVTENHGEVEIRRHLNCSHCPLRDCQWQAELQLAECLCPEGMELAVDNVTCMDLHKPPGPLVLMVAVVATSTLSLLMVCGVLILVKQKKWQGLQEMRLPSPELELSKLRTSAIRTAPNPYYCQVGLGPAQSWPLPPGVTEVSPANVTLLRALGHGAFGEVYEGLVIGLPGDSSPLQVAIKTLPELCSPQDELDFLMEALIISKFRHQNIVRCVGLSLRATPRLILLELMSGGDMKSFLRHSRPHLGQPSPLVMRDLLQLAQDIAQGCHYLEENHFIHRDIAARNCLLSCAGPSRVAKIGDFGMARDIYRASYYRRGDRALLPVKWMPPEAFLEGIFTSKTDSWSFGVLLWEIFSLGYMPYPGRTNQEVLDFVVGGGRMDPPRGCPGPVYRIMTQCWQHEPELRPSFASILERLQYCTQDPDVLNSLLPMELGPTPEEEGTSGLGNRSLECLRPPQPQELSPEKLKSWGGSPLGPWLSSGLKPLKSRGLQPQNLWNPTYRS
Chain of Tyrosine-protein kinase Lyn (Homo sapiens) (P07948 2-512 limits assumed): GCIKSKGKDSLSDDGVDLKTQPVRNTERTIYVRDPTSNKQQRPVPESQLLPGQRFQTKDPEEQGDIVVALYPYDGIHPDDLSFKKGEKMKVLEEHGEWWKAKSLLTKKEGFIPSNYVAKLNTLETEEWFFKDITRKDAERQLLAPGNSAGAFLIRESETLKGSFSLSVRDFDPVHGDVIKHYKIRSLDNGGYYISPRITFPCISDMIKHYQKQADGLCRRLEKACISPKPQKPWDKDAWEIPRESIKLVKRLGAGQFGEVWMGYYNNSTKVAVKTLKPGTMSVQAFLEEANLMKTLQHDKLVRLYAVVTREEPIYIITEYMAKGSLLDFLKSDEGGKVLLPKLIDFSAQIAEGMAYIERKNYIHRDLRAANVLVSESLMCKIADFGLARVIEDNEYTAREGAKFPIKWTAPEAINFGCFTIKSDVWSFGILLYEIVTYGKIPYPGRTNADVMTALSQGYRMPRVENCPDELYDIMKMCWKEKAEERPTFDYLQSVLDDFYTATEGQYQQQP
Chain of Platelet-derived growth factor receptor beta (Homo sapiens) (P09619 whole entry): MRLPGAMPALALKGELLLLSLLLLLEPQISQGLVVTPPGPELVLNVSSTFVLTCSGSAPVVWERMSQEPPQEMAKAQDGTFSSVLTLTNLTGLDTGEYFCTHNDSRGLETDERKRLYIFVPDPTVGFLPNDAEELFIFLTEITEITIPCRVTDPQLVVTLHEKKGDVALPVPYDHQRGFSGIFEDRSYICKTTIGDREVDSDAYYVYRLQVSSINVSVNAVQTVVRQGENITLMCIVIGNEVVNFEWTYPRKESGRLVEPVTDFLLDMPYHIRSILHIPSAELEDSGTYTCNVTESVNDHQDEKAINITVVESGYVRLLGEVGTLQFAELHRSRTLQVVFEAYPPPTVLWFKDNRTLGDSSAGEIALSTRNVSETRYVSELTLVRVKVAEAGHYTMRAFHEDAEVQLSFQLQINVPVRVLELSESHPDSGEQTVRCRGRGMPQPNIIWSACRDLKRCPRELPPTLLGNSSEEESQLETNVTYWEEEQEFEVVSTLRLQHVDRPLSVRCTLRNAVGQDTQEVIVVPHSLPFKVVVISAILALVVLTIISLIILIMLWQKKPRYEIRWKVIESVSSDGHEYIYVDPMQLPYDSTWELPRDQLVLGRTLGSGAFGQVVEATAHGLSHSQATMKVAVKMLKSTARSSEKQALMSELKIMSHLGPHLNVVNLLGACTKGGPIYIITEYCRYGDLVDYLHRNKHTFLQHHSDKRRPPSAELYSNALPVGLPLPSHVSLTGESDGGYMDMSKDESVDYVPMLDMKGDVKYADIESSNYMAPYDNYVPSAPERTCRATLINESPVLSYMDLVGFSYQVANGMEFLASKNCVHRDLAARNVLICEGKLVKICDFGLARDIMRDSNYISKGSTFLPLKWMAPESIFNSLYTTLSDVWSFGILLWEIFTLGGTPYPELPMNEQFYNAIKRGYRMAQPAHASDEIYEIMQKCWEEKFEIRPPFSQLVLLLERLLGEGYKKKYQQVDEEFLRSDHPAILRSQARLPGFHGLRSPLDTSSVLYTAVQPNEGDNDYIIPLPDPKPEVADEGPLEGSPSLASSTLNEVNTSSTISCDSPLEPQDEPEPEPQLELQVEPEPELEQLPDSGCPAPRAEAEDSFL
Chain of Platelet-derived growth factor receptor alpha (Homo sapiens) (P16234 whole entry): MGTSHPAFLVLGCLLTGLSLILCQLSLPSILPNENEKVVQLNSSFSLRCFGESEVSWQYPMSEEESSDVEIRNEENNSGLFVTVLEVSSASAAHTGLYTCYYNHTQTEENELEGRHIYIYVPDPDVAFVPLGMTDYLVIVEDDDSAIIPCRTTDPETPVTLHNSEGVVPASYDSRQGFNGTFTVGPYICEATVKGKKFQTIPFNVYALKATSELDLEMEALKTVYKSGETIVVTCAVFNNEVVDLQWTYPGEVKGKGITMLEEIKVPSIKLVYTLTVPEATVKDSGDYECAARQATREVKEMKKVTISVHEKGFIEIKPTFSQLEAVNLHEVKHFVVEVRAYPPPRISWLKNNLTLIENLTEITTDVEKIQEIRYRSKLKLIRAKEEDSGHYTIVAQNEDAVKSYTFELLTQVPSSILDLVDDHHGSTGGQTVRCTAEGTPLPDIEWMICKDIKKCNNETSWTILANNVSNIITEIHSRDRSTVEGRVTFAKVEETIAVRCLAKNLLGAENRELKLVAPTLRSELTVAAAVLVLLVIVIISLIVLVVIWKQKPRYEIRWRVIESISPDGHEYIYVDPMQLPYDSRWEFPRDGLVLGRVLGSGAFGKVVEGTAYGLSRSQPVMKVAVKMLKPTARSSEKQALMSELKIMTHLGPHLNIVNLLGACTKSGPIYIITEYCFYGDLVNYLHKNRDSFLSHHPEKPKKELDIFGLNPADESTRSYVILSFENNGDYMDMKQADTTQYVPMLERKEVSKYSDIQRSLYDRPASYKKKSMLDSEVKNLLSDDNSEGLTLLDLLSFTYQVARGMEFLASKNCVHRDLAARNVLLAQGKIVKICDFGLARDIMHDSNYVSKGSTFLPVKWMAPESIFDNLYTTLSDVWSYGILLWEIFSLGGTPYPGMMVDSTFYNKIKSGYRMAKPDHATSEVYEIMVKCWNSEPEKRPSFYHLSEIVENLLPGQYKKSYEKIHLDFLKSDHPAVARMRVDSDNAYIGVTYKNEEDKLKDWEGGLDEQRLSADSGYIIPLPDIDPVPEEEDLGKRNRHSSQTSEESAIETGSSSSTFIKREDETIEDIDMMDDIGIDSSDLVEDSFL

As for `CCCN1CCC=C(c2ccc(Nc3nc(Nc4ccccc4C(N)=O)c4cc[nH]c4n3)c(C)c2)C1`, the inhibition in test [1] was 93.9%; in [2], 2.75%; in [3], 6.69%; in test [4], -0.18%; in test [5] it was 2.97%; in [6] it was 1.4%. Moreover, the inhibition in [7] amounted to 10.5%; in test [8], 6.76%; in test [9] it was 13.1%; in [10], 4.95%; in test [11] it was 20.5%; in test [12], 9.67%. Further, the inhibition turned out to be 40.6% in test [13]; 2.55% in test [14]; 24.2% in test [15]; 4.99% in [16]; 9.94% in test [17]; 5.63% in test [18]. Besides, the inhibition in test [19] came to 28.7%; in test [20], 8.75%.

Consider `CNC(=O)c1cncc(/C=C/c2c(Cl)cccc2Cl)c1`, for which the inhibition in test [1] was found to be 5.04%; in [2] it was 11.1%; in [3], 48.7%; in test [4], 7.62%; in [5], 43.5%; in test [6], 2.3%. Besides, the inhibition in test [7] turned out to be 2.24%; in test [8], 2.67%; in test [9], 1.88%; in [10], 3.75%; in test [11] it was 6.78%; in test [12], 8.07%. In addition, the inhibition came out at 21.1% in [13]; 0.55% in [14]; 4.33% in [15]; 1.59% in test [16]; 5.24% in test [17]; 14.1% in test [18]. In addition, the inhibition in test [19] stood at 43%; in test [20], 5.46%.

As for `O=C1Nc2ccc(C(=O)c3ccco3)cc2C1=Cc1cc(Cl)c(O)c(Cl)c1`, the inhibition in test [1] was found to be 44.2%; in [2], 5.67%; in [3], 18.9%; in test [4], 2.95%; in test [5], 16.2%; in [6], 1.35%. Further, the inhibition in test [7] amounted to 4.42%; in test [8], 2.06%; in test [9] it was 15.7%; in test [10] it was 4.03%; in [11], 8.26%; in test [12], 8.06%. Moreover, the inhibition turned out to be 26% in test [13]; 4.54% in test [14]; 19.8% in test [15]; 6.25% in test [16]; 11.5% in test [17]; 7.12% in [18]. Moreover, the inhibition in [19] was found to be 26.8%; in test [20] it was 7.32%.

`Cc1cccc(-c2n[nH]cc2-c2ccc3ncccc3n2)n1`: the inhibition in test [1] is 0.08%; in test [2] it was 0.89%; in [3], 7.91%; in [4], 0.34%; in test [5] it was 7.01%; in test [6] it was -0.08%. Moreover, the inhibition was 0.84% in test [7]; 2.89% in test [8]; -1.62% in test [9]; 0.64% in test [10]; 2.87% in test [11]; 10.7% in test [12]. Also, the inhibition in test [13] was determined as 55.3%; in test [14], 18.8%; in [15], 68.7%; in test [16] it was 1.71%; in test [17], 0.07%; in test [18], 12.3%. Also, the results for the inhibition in test [19] and in test [20] were 53% and 2.42%, respectively.

As to `CC1=C(C(=O)Nc2ccc3[nH]ncc3c2)C(c2ccc(Cl)c(Cl)c2)CC(=O)N1` (stereo not given), the inhibition was 0.02% in test [1]; 3.35% in [2]; 9.96% in [3]; 2.18% in test [4]; 7.24% in test [5]; 0.79% in test [6]. Further, the inhibition was 1.25% in test [7]; -0.1% in [8]; 5.85% in [9]; 2.88% in test [10]; 4.26% in test [11]; 6.81% in test [12]. The inhibition in test [13] turned out to be 8.15%; in test [14] it was 0.72%; in test [15], 1.68%; in test [16], 2.47%; in [17], 1.49%; in [18] it was 0.48%. The inhibition was determined as 2.1% in [19] and 1.34% in [20].

`COc1cc2ncn(-c3cc(OCc4ccccc4Cl)c(C(N)=O)s3)c2cc1OC`: the inhibition is 4.03% in test [1]; 3.15% in [2]; 25.6% in test [3]; 2.45% in test [4]; 21.1% in test [5]; 1.26% in [6]. The inhibition in [7] was 8.5%; in [8] it was -0.6%; in [9], 19.7%; in test [10], 4.75%; in test [11], 21.2%; in [12], 46.7%. The inhibition was 90.5% in [13]; 30.4% in test [14]; 82.2% in [15]; 9.35% in test [16]; 69.7% in test [17]; 39.1% in [18]. For the same compound, the inhibition in test [19] is 83.3%; in test [20], 41%.

As to `CCN1CCC(CC(=O)Nc2n[nH]c3nc(-c4cccs4)c(Br)cc23)CC1`, the inhibition is 0.89% in test [1]; 0.07% in test [2]; 1.67% in test [3]; -0.46% in [4]; 1.82% in [5]; -0.67% in test [6]. In addition, the inhibition was 3.05% in test [7]; -0.73% in test [8]; -0.38% in test [9]; 0.33% in test [10]; 6.39% in test [11]; 1.61% in [12]. For the same compound, the inhibition in [13] was 5.44%; in test [14], 1.12%; in test [15], 6.22%; in test [16], -1.25%; in [17] it was 3.53%; in test [18], 2.04%. In addition, the inhibition was determined as 4.21% in [19] and 4.9% in test [20].

Take `COc1ccc(-c2ccncc2)cc1C(N)=O`: the inhibition was 5.79% in test [1]; 4.67% in [2]; 4.69% in test [3]; 2.01% in [4]; 4.65% in test [5]; 2.57% in test [6]. The inhibition in test [7] worked out at 5.63%; in [8] it was 3.93%; in test [9], 5.8%; in test [10], 2.42%; in test [11], 8.58%; in test [12], 10.2%. The inhibition was determined as 15.4% in test [13]; 1.62% in test [14]; 4.35% in [15]; 5.26% in [16]; 8.98% in [17]; 3.41% in [18]. In addition, the inhibition in [19] was 6.77%; in [20], 5.16%.

For the compound `COc1cc(C)c(NC(=O)CN(C)C)cc1Nc1nc(Nc2cccc(F)c2C(N)=O)c2cc[nH]c2n1`, the inhibition in [1] was 95.6%; in test [2], 3.5%; in [3], 1.33%; in [4], 2.46%; in test [5] it was -0.14%; in test [6], 2.47%. Also, the inhibition in test [7] was 7.53%; in [8] it was 3.32%; in test [9], -1.66%; in test [10] it was 5.47%; in [11] it was 28.9%; in test [12] it was 7.3%. Further, the inhibition in test [13] was found to be 16.9%; in [14] it was 1.18%; in test [15], 3.96%; in test [16], 0.9%; in [17], 3.29%; in [18], 1.13%. Further, the inhibition in test [19] was 10.8%; in test [20] it was 2.12%.

For the compound `NC(=O)c1cccc(Nc2nccc(Nc3cccc4[nH]ncc34)n2)c1`, the inhibition is 39% in test [1]; 58.5% in [2]; 91.3% in test [3]; 52.3% in [4]; 88.9% in [5]; -0.28% in test [6]. Further, the inhibition is 8.27% in [7]; -1.63% in test [8]; 4.73% in test [9]; 1.07% in test [10]; 15.3% in test [11]; 23.7% in test [12]. In addition, the inhibition in [13] was 71.3%; in test [14], 13.2%; in test [15], 67.7%; in test [16], -2.44%; in test [17] it was 4.54%; in [18], 20.7%. The inhibition in test [19] is 70.4%; in [20] it was 42.1%.
